According to ChEMBL document CHEMBL4513216, “Probing the Open Global Health Chemical Diversity Library for Multistage-Active Starting Points for Next-Generation Antimalarials” (ACS Infect Dis, 2020):
About 2,700 (4%) of roughly 68,000 compounds showed an effect of 50% or more. This excerpt belongs to a sample that is enriched for strong results.

The compounds below were run on Plasmodium berghei (assay: Screen against P. berghei liver stage (PbLuc), transformed with Luciferase, at 2uM). Details: tested at 2 uM.
Type: functional, HepG2

**Q.** How did the INHIBITION turn out when O=C(Cc1cccs1)N1CC(c2nc(-c3cnccn3)no2)C1 was run?
**A.** 50.2%

**Q.** How did the INHIBITION turn out when CC(=O)N1CC[C@H](c2nnc(Cc3c[nH]c4ccccc34)o2)C1 was run?
**A.** 26.01%

**Q.** With CCC1CCCCN1Cc1ncc(C(C)(C)C)o1 (centres undefined) as the compound, how does the INHIBITION read?
**A.** 70.27%

**Q.** Which INHIBITION does the source give for Cc1ccc2cc(C3(O)CCN(C(=O)CSC(C)C)CC3)ccc2n1 here?
**A.** 70.17%

**Q.** How did the INHIBITION turn out when CC(C)C(CCO)NC(=O)Nc1ccc(-c2csnn2)cc1 (centres undefined) was run?
**A.** 12.78%

**Q.** Which INHIBITION does the source give for O=C(CSc1nnc(N2CCOCC2)s1)NCc1cccs1 here?
**A.** 44.98%

**Q.** For c1cncc(-c2ncnc3c2CCN(Cc2cccs2)CC3)c1, which INHIBITION is on record?
**A.** 24.42%

**Q.** Which INHIBITION does the source give for CCOCCCNC(=O)NCc1c(C)nn(C)c1C here?
**A.** 6.4%

**Q.** With Cn1cc(N2C[C@@H]3CN(S(=O)(=O)C4CC4)C[C@@H]3C2=O)cn1 as the compound, how does the INHIBITION read?
**A.** 63.23%

**Q.** How did the INHIBITION turn out when CC=C(C)C(=O)NS(=O)(=O)c1ccc(Cl)cn1 was run?
**A.** -40.56%

**Q.** COc1cccc(-n2cc(CN(C)C(=O)c3cnc(O)cn3)cn2)c1 was tested. Which INHIBITION did it give?
**A.** -6.27%

**Q.** With O=C(NCC1CC1)C1CN(C(=O)c2ccnnc2)CC12CCOCC2 (centres undefined) as the compound, how does the INHIBITION read?
**A.** 59.59%

**Q.** CSCc1cccc(NC(=O)N2CCC(N3CC=CC3)C2)c1 (centres undefined) was tested. Which INHIBITION did it give?
**A.** -18.09%

**Q.** With Cc1ccc(C(=O)N2CC[C@H]3[C@H]2CCN3CC2CCOCC2)cc1F as the compound, how does the INHIBITION read?
**A.** -4.54%

**Q.** CC(C)c1nn(C)c(N(C)C)c1CNCc1ccc(N(C)C)nc1 was tested. Which INHIBITION did it give?
**A.** -4.43%

**Q.** Which INHIBITION does the source give for Cc1ccc(C(=O)N2C[C@H]3CCC[C@@]3(COCc3cccnc3)C2)s1 here?
**A.** -5.01%

**Q.** How did the INHIBITION turn out when CN(C)S(=O)(=O)c1ccc(-c2nc(C#N)c(NC(C)(C)C)o2)o1 was run?
**A.** 1.3%

**Q.** How did the INHIBITION turn out when CC(C)C(C)(C#N)NC(=O)Cn1cc(I)cn1 (centres undefined) was run?
**A.** 64.9%

**Q.** CCn1cnnc1CNC(=O)N1CCN(c2nccs2)CC1 was tested. Which INHIBITION did it give?
**A.** 17.31%

**Q.** c1ccc(CCCN2CCCC2Cn2cncn2)cc1 (centres undefined) was tested. Which INHIBITION did it give?
**A.** 1.63%

**Q.** CS(=O)(=O)Nc1cccc(C(=O)Nc2ccc3c(c2)C(=O)NC3)c1 was tested. Which INHIBITION did it give?
**A.** -7.99%

**Q.** For CN(C)CCOc1ccccc1N1CCN(C(=O)C(C)(C)C#N)CC1, which INHIBITION is on record?
**A.** -4.91%

**Q.** Cc1cc(C)n(CC2CCCN2C(=O)c2c(C)noc2C)n1 (centres undefined) was tested. Which INHIBITION did it give?
**A.** -27.28%

**Q.** For N#Cc1ccsc1N1CCC(Sc2ccncc2)C1=O (centres undefined), which INHIBITION is on record?
**A.** 35.61%

**Q.** Which INHIBITION does the source give for CNc1nc(C2CCCN2C(C)=O)nc2c1CN(CCO)CC2 (centres undefined) here?
**A.** -0.83%

**Q.** How did the INHIBITION turn out when CCc1n[nH]c(C2CN(C(=O)CCc3cscn3)CCO2)n1 (centres undefined) was run?
**A.** 12.81%

**Q.** For Cc1cc(C)n(-c2ccc(N3CCC4(CC3)OCC(C)O4)nc2)n1 (centres undefined), which INHIBITION is on record?
**A.** -11.55%

**Q.** How did the INHIBITION turn out when CN1CCC(N(C)CCC(=O)N2CCC(Oc3ccc(Cl)cc3)CC2)C1 (centres undefined) was run?
**A.** 8.75%

**Q.** Which INHIBITION does the source give for CN(C)CCN1C2(CCN(Cc3nccs3)C2)c2ccccc2S1(=O)=O (centres undefined) here?
**A.** 31.25%
